Common to all, as to experiment: NCI-60 one-dose screen, 48 h (100 = growth as untreated, 0 = no growth, -100 = all killed)
For one assay, the system named is SR leukemia. As to conditions: 10 µM unless noted.
In a further assay the test system is RPMI-8226 leukemia. As to conditions: 10 µM unless noted.
In a further assay the test system is OVCAR-8 ovarian. As to conditions: 10 µM unless noted.
Another assay relates to OVCAR-5 ovarian. As to conditions: 10 µM unless noted.
The subject of a further assay is OVCAR-4 ovarian. As to conditions: 10 µM unless noted.
In the next assay the test system is SK-OV-3 ovarian. As to conditions: 10 µM unless noted.
Another assay deals with IGROV1 ovarian. As to conditions: 10 µM unless noted.
The test system of the next assay is OVCAR-3 ovarian. As to conditions: 10 µM unless noted.
For the next assay, the system named is HS 578T breast. As to conditions: 10 µM.
The test system of the next assay is NCI/ADR-RES ovarian. As to conditions: 10 µM unless noted.
A further assay relates to T-47D breast. As to conditions: 10 µM unless noted.
The next assay has as its system BT-549 breast. As to conditions: 10 µM unless noted.
The subject of the next assay is MDA-MB-435 melanoma. As to conditions: 10 µM unless noted.
The test system of another assay is SW-620 colon. As to conditions: 10 µM unless noted.
The next assay relates to MCF7 breast. As to conditions: 10 µM unless noted.
For another assay, the system named is HCT-116 colon. As to conditions: 10 µM unless noted.
A further assay deals with HCC-2998 colon. As to conditions: 10 µM unless noted.
Another assay concerns KM12 colon. As to conditions: 10 µM unless noted.

About 83,000 compounds went through this panel and 20% of them were active in at least one assay; those are over-represented in the sample as a whole.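 For each line, cells grew in 96-well plates with the test compound present at a single concentration for 48 hours.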 A number with no mark means an inactive call. The source made the active and inactive calls. The calls were made as follows: active = growth percent below 10; inactive = the rest.

Consider `COc1ccc(-c2nc(-c3ccccc3OCc3ccccc3OC)nc(C)c2C(C)=O)cc1`, for which the growth with SR leukemia is 78.8%; with RPMI-8226 leukemia, 73%; with OVCAR-8 ovarian, 86.9%; in the assay with OVCAR-5 ovarian, 94.1%; with OVCAR-4 ovarian, 94.9%; in the assay on SK-OV-3 ovarian it was 96.1%. In addition, the growth in the assay on IGROV1 ovarian is 89.7%; with OVCAR-3 ovarian it was 102%; in the assay on HS 578T breast, 72.8%; with NCI/ADR-RES ovarian it was 83.7%; in the assay with T-47D breast, 61%; in the assay on BT-549 breast it was 98.4%. Moreover, the growth in the assay with MDA-MB-435 melanoma is 90.4%; in the assay with SW-620 colon it was 67.5%; with MCF7 breast, 83.8%; with HCT-116 colon, 66.4%; in the assay with HCC-2998 colon it was 86.2%; in the assay on KM12 colon, 64.4%.

With `O=C(CI)NCCNc1cccc2c(S(=O)(=O)O)cccc12`, the growth in the assay on SR leukemia was 90.4%; in the assay with RPMI-8226 leukemia, 101%; in the assay on OVCAR-8 ovarian, 110%; with OVCAR-5 ovarian, 107%; in the assay with OVCAR-4 ovarian it was 110%; in the assay on SK-OV-3 ovarian, 106%. Besides, the growth is 97.6% in the assay on IGROV1 ovarian; 100% in the assay on OVCAR-3 ovarian; 104% in the assay on HS 578T breast; 106% with NCI/ADR-RES ovarian; 103% with T-47D breast; 96.8% with BT-549 breast. Besides, the growth was 93.2% in the assay on MDA-MB-435 melanoma; 102% with SW-620 colon; 99.9% in the assay on MCF7 breast; 96% in the assay with HCT-116 colon; 112% in the assay with HCC-2998 colon; 95.7% in the assay with KM12 colon.

`CCCc1n(Cc2ccc3ccccc3n2)cc[n+]1Cc1ccc2ccccc2c1`: the growth was -0.784% (active) in the assay with SR leukemia; -7.06% (active) in the assay with RPMI-8226 leukemia; 10.8% in the assay on OVCAR-8 ovarian; 5.17% (active) in the assay on OVCAR-5 ovarian; 5.87% (active) in the assay with OVCAR-4 ovarian; 0.843% (active) in the assay with SK-OV-3 ovarian. Besides, the growth is 3.66% (active) in the assay on IGROV1 ovarian; -4% (active) in the assay with OVCAR-3 ovarian; 24.4% with HS 578T breast; 95.7% with NCI/ADR-RES ovarian; -2.95% (active) in the assay with T-47D breast; -3.95% (active) in the assay with BT-549 breast. Also, the growth with MDA-MB-435 melanoma was -6.36% (active); with SW-620 colon, 15%; with MCF7 breast it was 2.91% (active); with HCT-116 colon it was 1.31% (active); with HCC-2998 colon, 12.5%; with KM12 colon, -4.46% (active).

For `Fc1ccc2c(CN3CCO[C@H](COc4cccc(Cl)c4)C3)c[nH]c2c1`, the growth in the assay on SR leukemia was 37.3%; with RPMI-8226 leukemia it was 12.5%; with OVCAR-8 ovarian it was 33.3%; in the assay on OVCAR-5 ovarian, 85.8%; in the assay on OVCAR-4 ovarian, 71.2%; in the assay on SK-OV-3 ovarian, 85.7%. Moreover, the growth was 63% in the assay with IGROV1 ovarian; 36.7% with OVCAR-3 ovarian; 64.8% in the assay with HS 578T breast; 47.3% in the assay on NCI/ADR-RES ovarian; 37.5% in the assay on T-47D breast; 57.7% in the assay with BT-549 breast. In addition, the growth with MDA-MB-435 melanoma was 50%; in the assay with SW-620 colon, 59.7%; in the assay with MCF7 breast, 20.3%; with HCT-116 colon it was 28.8%; in the assay with HCC-2998 colon it was 96.9%.

Consider `COc1cccc(Cn2c(-c3nonc3NC(C)=O)nc3ccccc32)c1`, for which the growth was 16.3% in the assay on SR leukemia; 28.4% with RPMI-8226 leukemia; 50.9% with OVCAR-8 ovarian; 39.2% with OVCAR-5 ovarian; 79.9% with OVCAR-4 ovarian; 16.9% in the assay with SK-OV-3 ovarian. Also, the growth in the assay with IGROV1 ovarian was 56.8%; in the assay on OVCAR-3 ovarian, 69.5%; in the assay on HS 578T breast, 23.6%; in the assay with NCI/ADR-RES ovarian it was 30.3%; in the assay with T-47D breast, 42.3%; in the assay with BT-549 breast, 41.6%. Besides, the growth was -35% (active) in the assay with MDA-MB-435 melanoma; 28.7% with SW-620 colon; 47.4% in the assay with MCF7 breast; 42.7% in the assay with HCT-116 colon; 49.3% in the assay with HCC-2998 colon; 30.4% in the assay on KM12 colon.

Consider `COc1ccccc1NC(=O)OCC12COCN1COC2`, for which the growth in the assay with SR leukemia was 93.8%; in the assay on RPMI-8226 leukemia, 99.8%; with OVCAR-8 ovarian, 96%; in the assay with OVCAR-5 ovarian, 96.4%; with OVCAR-4 ovarian, 105%; with SK-OV-3 ovarian it was 105%. The growth in the assay with IGROV1 ovarian was 109%; in the assay with OVCAR-3 ovarian, 116%; in the assay with HS 578T breast it was 110%; with NCI/ADR-RES ovarian it was 107%; in the assay on T-47D breast, 102%; in the assay on BT-549 breast, 117%. In addition, the growth in the assay with MDA-MB-435 melanoma is 102%; in the assay on SW-620 colon, 101%; in the assay with MCF7 breast, 92.4%; with HCT-116 colon it was 113%; in the assay on HCC-2998 colon, 116%; in the assay with KM12 colon it was 107%.

With `COc1ccc(C2=CC(c3ccc(OC)cc3Br)N3C=CSC3=N2)cc1` (stereo not drawn), the growth is -22.1% (active) in the assay on SR leukemia; -9.05% (active) in the assay on RPMI-8226 leukemia; 73.7% in the assay with OVCAR-8 ovarian; 84.6% with OVCAR-5 ovarian; 79.7% with OVCAR-4 ovarian; 98.2% in the assay on SK-OV-3 ovarian. The growth was 37.8% in the assay on IGROV1 ovarian; 37.5% in the assay with OVCAR-3 ovarian; 87.7% in the assay with HS 578T breast; 86.5% in the assay with NCI/ADR-RES ovarian; 54.6% with T-47D breast; 30.7% with BT-549 breast. For the same compound, the growth in the assay with MDA-MB-435 melanoma was 4.2% (active); in the assay on SW-620 colon it was 27.3%; in the assay on MCF7 breast, 10.5%; in the assay on HCT-116 colon it was -100% (active); in the assay on HCC-2998 colon, 59.7%; in the assay on KM12 colon, 24.1%.

`COc1ccc([C@@H]2[C@@H](Cl)C(=O)N2c2cc(OC)c(OC)c(OC)c2)cc1C`: the growth with SR leukemia is 9.63% (active); with RPMI-8226 leukemia, 8.48% (active); in the assay with OVCAR-8 ovarian, 14.8%; in the assay on OVCAR-5 ovarian it was 59.7%; in the assay with OVCAR-4 ovarian, 39.1%; in the assay with SK-OV-3 ovarian, 30.4%. Moreover, the growth is 31.6% in the assay on IGROV1 ovarian; -5.67% (active) with OVCAR-3 ovarian; 47.9% with HS 578T breast; 16% in the assay on NCI/ADR-RES ovarian; 77.7% in the assay with T-47D breast; 6.51% (active) in the assay with BT-549 breast. Further, the growth in the assay with MDA-MB-435 melanoma is -33.7% (active); in the assay with SW-620 colon, 26.7%; in the assay on MCF7 breast, 20.5%; with HCT-116 colon, 3.33% (active); with HCC-2998 colon, 19.5%; in the assay with KM12 colon it was 12.8%.

These data come from PubChem BioAssay (NCI).
